Results filed as inconclusive are left out. Calls of active or inactive are those of the source. The calls were made as follows: active = hit-call score of the fitted dose curve at least 0.9, where 1 is the maximum; inconclusive = response in the unintended direction; inactive = score below 0.9.

Sequence of Broad substrate specificity ATP-binding cassette transporter ABCG2 (Homo sapiens) (Q9UNQ0 whole entry, looked up): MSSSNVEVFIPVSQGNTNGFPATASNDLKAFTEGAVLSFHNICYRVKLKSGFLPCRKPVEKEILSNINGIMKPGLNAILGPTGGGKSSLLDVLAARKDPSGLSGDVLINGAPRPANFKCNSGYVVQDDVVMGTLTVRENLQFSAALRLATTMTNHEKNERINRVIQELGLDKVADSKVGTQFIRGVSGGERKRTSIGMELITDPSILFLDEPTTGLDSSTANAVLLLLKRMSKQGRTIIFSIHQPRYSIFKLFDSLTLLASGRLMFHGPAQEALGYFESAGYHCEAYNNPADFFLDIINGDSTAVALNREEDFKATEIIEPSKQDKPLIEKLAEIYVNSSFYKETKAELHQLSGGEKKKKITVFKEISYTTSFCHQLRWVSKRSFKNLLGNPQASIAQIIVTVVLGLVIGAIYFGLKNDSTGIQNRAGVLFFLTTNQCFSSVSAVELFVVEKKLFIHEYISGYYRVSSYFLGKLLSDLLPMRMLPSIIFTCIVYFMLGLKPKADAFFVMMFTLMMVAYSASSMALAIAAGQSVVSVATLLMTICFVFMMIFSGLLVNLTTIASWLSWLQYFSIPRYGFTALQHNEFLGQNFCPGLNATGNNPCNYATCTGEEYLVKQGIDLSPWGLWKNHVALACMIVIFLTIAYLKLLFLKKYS
Sequence of Glyceraldehyde-3-phosphate dehydrogenase (Homo sapiens) (P04406 whole entry, looked up): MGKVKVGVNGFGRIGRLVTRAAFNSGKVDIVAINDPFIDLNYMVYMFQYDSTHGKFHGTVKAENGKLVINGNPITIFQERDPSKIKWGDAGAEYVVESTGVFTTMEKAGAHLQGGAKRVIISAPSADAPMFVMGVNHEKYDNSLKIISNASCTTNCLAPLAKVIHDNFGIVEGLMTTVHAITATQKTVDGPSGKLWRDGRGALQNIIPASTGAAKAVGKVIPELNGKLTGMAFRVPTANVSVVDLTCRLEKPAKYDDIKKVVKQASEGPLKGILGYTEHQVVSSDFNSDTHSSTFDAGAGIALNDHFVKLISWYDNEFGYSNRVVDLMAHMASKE

Read-out in the first assay: Broad substrate specificity ATP-binding cassette transporter ABCG2 (Homo sapiens) (UniProt Q9UNQ0)
The assay can be described thus: CLD_ABCG2_48hr: CellzDirect (CLD) Gene Expression Assay for ABC Transporter (ABCG2) at 48 hours (AID 2283704).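 As to AC50: potency for induction of ABCG2 mRNA above the DMSO baseline.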 The procedure, abridged: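 Primary human hepatocytes from two donors, dosed daily for 2 days, 0.2% DMSO vehicle, several concentrations. ABCG2 mRNA at 48 h by qNPA chemiluminescence, gain fitted versus DMSO; cytotoxicity flagged by morphology.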
In the case of `COC(=O)c1ccccc1C(=O)O`, the molecule was called inactive.
The same measure, in the same setting: next, `CSC(=O)c1cccc2nnsc12`: “inactive”.
In the case of `CCOC(=O)COc1cc(-n2ncc(C(F)(F)F)c(C)c2=O)c(F)cc1Cl`, the outcome was inactive.
The same measure, in the same setting: the entry for `Cc1nn(C)c(Oc2ccccc2)c1C=NOCc1ccc(C(=O)OC(C)(C)C)cc1` is “inactive”.
A word on the AC50: it is the concentration at which the activity in the assay is half-maximal. As to `S=C(S)NCCNC(=S)S.[Mn+2].[S-]C([S-])=NCCN=C([S-])[S-].[Zn+2]`, the AC50 was 3.67 µM (active).
Consider `CCOC(=O)NCCOc1ccc(Oc2ccccc2)cc1`, for which the outcome was inactive.
Take `CCCCCOC(=O)COc1cc(N2C(=O)C3=C(CCCC3)C2=O)c(F)cc1Cl`: the molecule was classed as inactive.
Still for that read-out and setting: next, `CC(C)(c1ccc(O)cc1)c1ccc(O)cc1`: “inactive”; `N#CSCSc1nc2ccccc2s1`: “inactive”.
`C=CCOC(Cn1ccnc1)c1ccc(Cl)cc1Cl` (stereo not drawn): the AC50 was 34.9 µM (active).
Still for that read-out and setting: the figure for `S=C([S-])NCCNC(=S)[S-].[Mn+2]` is 3.4 µM (active).
In the case of `CC(C)(C)[C@@H](O)[C@@H](Cc1ccc(Cl)cc1)n1cncn1`, the molecule was classed as inactive.

Read-out in the next assay: xenobiotic metabolism (CYP1A1), CYP1A1 (gene 1543)
The assay can be described thus: CLD_CYP1A1_48hr: CellzDirect (CLD) Gene Expression Assay for xenobiotic metabolism (CYP1A1) at 48 hours (AID 2283705). Summed up:
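Primary human hepatocytes from two donors dosed daily for two days at multiple concentrations, 0.2% DMSO vehicle; CYP1A1 mRNA induction at 48 h by qNPA chemiluminescence. Cytotoxicity noted by phase-contrast morphology.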
As to `c1ccc2[nH]c(-c3cscn3)nc2c1`, the AC50 was 0.781 µM (active).
Consider `COC(=O)c1ccccc1C(=O)O`, for which the outcome was inactive.
As to `CSC(=O)c1cccc2nnsc12`, the outcome was inactive.
For the molecule `COC(=O)c1c(Cl)nn(C)c1S(=O)(=O)NC(=O)Nc1nc(OC)cc(OC)n1`, the molecule was called inactive.
Same read-out and setting: the entry for `CCOC(=O)COc1cc(-n2ncc(C(F)(F)F)c(C)c2=O)c(F)cc1Cl` is “inactive”; for `Cc1nn(C)c(Oc2ccccc2)c1C=NOCc1ccc(C(=O)OC(C)(C)C)cc1` it is “inactive”.
Turning to `S=C(S)NCCNC(=S)S.[Mn+2].[S-]C([S-])=NCCN=C([S-])[S-].[Zn+2]`, the AC50 is 0.252 µM (active).
On to `CCN(Cc1c(F)cccc1Cl)c1c([N+](=O)[O-])cc(C(F)(F)F)cc1[N+](=O)[O-]`, for which the AC50 was 1.22 µM (active).
Turning to `CCOC(=O)NCCOc1ccc(Oc2ccccc2)cc1`, the molecule was classed as inactive.
As for `CCCCCOC(=O)COc1cc(N2C(=O)C3=C(CCCC3)C2=O)c(F)cc1Cl`, the call was inactive.
Turning to `COC(=O)c1ccc(CNS(C)(=O)=O)cc1S(=O)(=O)NC(=O)Nc1nc(OC)cc(OC)n1`, the result was inactive.
For the molecule `CCCN(CCC)c1c([N+](=O)[O-])cc(C(F)(F)F)c(N)c1[N+](=O)[O-]`, the AC50 is 5.19 µM (active).
Turning to `CC(C)(c1ccc(O)cc1)c1ccc(O)cc1`, the result was inactive.
Consider `CN(C)C(=O)Nc1ccc(Cl)c(Cl)c1`, for which the AC50 was 12.4 µM (active).
Same read-out and setting: the figure for `N#CSCSc1nc2ccccc2s1` is 7.52 µM (active).
With `C=CCOC(Cn1ccnc1)c1ccc(Cl)cc1Cl` (stereo not drawn), the AC50 is 3.84 µM (active).
With `O=C(O)C1(C(=O)Nc2ccc(Cl)cc2Cl)CC1`, the molecule was called inactive.
Turning to `S=C([S-])NCCNC(=S)[S-].[Mn+2]`, the AC50 was 3.58 µM (active).
As for `CC(C)(C)[C@@H](O)[C@@H](Cc1ccc(Cl)cc1)n1cncn1`, the AC50 was 3.97 µM (active).
In the case of `CCCCOCCOCCOCc1cc2c(cc1CCC)OCO2`, the AC50 is 12 µM (active).

Read-out in the next assay: Glyceraldehyde-3-phosphate dehydrogenase (Homo sapiens) (UniProt P04406)
Put plainly: CLD_GAPDH_48hr: CellzDirect (CLD) Gene Expression Assay for Baseline Control (Glyceraldehyde 3-phosphate dehydrogenase) at 48 hours (AID 2283706).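 Also: active means higher GAPDH mRNA than DMSO vehicle.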 Summed up: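 Primary human hepatocytes dosed daily for two days with fresh chemical at multiple concentrations, 0.2% DMSO vehicle; GAPDH mRNA measured at 48 h by quantitative nuclease protection assay with chemiluminescence, fitted upward relative to DMSO as background control.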
For `CCCCOC(=O)C(C)Oc1ccc(Oc2ccc(C(F)(F)F)cn2)cc1` (stereo not drawn), the call was inactive.
Consider `COC(=O)c1ccccc1C(=O)O`, for which the molecule was classed as inactive.
Still for that read-out and setting: next, `COC(=O)c1c(Cl)nn(C)c1S(=O)(=O)NC(=O)Nc1nc(OC)cc(OC)n1`: “inactive”; `CCOC(=O)COc1cc(-n2ncc(C(F)(F)F)c(C)c2=O)c(F)cc1Cl`: “inactive”.
On the same count and under the same terms, next, `Cc1nn(C)c(Oc2ccccc2)c1C=NOCc1ccc(C(=O)OC(C)(C)C)cc1`: “inactive”.
Turning to `S=C(S)NCCNC(=S)S.[Mn+2].[S-]C([S-])=NCCN=C([S-])[S-].[Zn+2]`, the outcome was inactive.
As for `CCN(CC)C(=O)c1cccc(C)c1`, the result was inactive.
In the case of `CCCOC(=O)c1ccc(C(=O)OCCC)nc1`, the molecule was classed as inactive.
Turning to `Oc1ccc(C(c2ccc(O)cc2)C(Cl)(Cl)Cl)cc1`, the result was inactive.
In the case of `CCCCCOC(=O)COc1cc(N2C(=O)C3=C(CCCC3)C2=O)c(F)cc1Cl`, the outcome was inactive.
On the same count and under the same terms, the entry for `COC(=O)c1ccc(CNS(C)(=O)=O)cc1S(=O)(=O)NC(=O)Nc1nc(OC)cc(OC)n1` is “inactive”; for `CC(C)(c1ccc(O)cc1)c1ccc(O)cc1` it is “inactive”.
With `COc1nc(C)nc(NC(=O)NS(=O)(=O)c2ccccc2OCCCl)n1`, the molecule was called inactive.
As for `N#CSCSc1nc2ccccc2s1`, the molecule was classed as inactive.
Consider `C=CCOC(Cn1ccnc1)c1ccc(Cl)cc1Cl` (stereo not drawn), for which the call was inactive.
Regarding `O=C(O)C1(C(=O)Nc2ccc(Cl)cc2Cl)CC1`, the result was inactive.
For `S=C([S-])NCCNC(=S)[S-].[Mn+2]`, the result was inactive.

Read-out in a further assay: alkyl and aryl transferase (GSTA2), GSTA2 (gene 2939)
Put plainly: CLD_GSTA2_48hr: CellzDirect (CLD) Gene Expression Assay for alkyl and aryl transferase (GSTA2) at 48 hours (AID 2283708).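 Also: active means mRNA induction above DMSO vehicle baseline.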 The procedure, abridged:
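Primary human hepatocytes dosed daily for two days (0.2% DMSO vehicle), harvested at 48 h. GSTA2 mRNA induction measured by quantitative nuclease protection assay with chemiluminescent imaging, fitted for gain of signal relative to DMSO.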
Consider `CSC(=O)c1cccc2nnsc12`, for which the molecule was called inactive.
On the same count and under the same terms, next, `COC(=O)c1c(Cl)nn(C)c1S(=O)(=O)NC(=O)Nc1nc(OC)cc(OC)n1`: “inactive”.
Regarding `CCOC(=O)COc1cc(-n2ncc(C(F)(F)F)c(C)c2=O)c(F)cc1Cl`, the outcome was inactive.
Regarding `Cc1nn(C)c(Oc2ccccc2)c1C=NOCc1ccc(C(=O)OC(C)(C)C)cc1`, the molecule was classed as inactive.
Regarding `Oc1ccc(C(c2ccc(O)cc2)C(Cl)(Cl)Cl)cc1`, the molecule was called inactive.
Consider `CCOC(=O)NCCOc1ccc(Oc2ccccc2)cc1`, for which the molecule was called inactive.
For the molecule `CCCCCOC(=O)COc1cc(N2C(=O)C3=C(CCCC3)C2=O)c(F)cc1Cl`, the result was inactive.
For `COC(=O)c1ccc(CNS(C)(=O)=O)cc1S(=O)(=O)NC(=O)Nc1nc(OC)cc(OC)n1`, the result was inactive.
Regarding `CCCN(CCC)c1c([N+](=O)[O-])cc(C(F)(F)F)c(N)c1[N+](=O)[O-]`, the result was inactive.
`CC(C)(c1ccc(O)cc1)c1ccc(O)cc1`: the call was inactive.
Same read-out and setting: next, `COc1nc(C)nc(NC(=O)NS(=O)(=O)c2ccccc2OCCCl)n1`: “inactive”; `N#CSCSc1nc2ccccc2s1`: “inactive”.
Regarding `C=CCOC(Cn1ccnc1)c1ccc(Cl)cc1Cl` (stereo not drawn), the AC50 is 36.7 µM (active).
As for `CC(C)(C)[C@@H](O)[C@@H](Cc1ccc(Cl)cc1)n1cncn1`, the call was inactive.

These data come from PubChem BioAssay (EPA / NIEHS).
